Most compounds without a hit are left out; they make up all but 3.5% or so of the library.
TEAD-YAP inh – TEAD-YAP interaction inhibition, primary screen, TEAD-YAP interaction inhibitor project, luminescence, HEK-TIYL cells; AID 1259422, 2018; TEAD-Gal4/YAP UAS-luciferase luminescence; inhibition, % at 9.12 µM; 640,000 compounds, 1.4% hits; in the data active = inhibition above about 32%;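 note: 0% = median of test compound wells and 100% = reference inhibitor wells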
FBW7 act – FBW7 E3 ligase activators, primary screen, biochemical, AlphaScreen, human | F-box/WD repeat-containing protein 7 (Homo sapiens), Q969H0 | AlphaScreen FBW7–phospho-cyclin E peptide binding, activator screen | normalized activity (activation), % at 26.1 µM | 650,000 compounds, 0.13% hits | AID 1259310, 2017; in the data active = normalized activity above about 1.9%;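 note: purified mutant Fbw7 with reduced substrate affinity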
MITF inh – MITF inhibitors, primary screen, biochemical, AlphaScreen, human | AID 1259374, 2018 | 650,000 compounds, 0.91% hits | Microphthalmia-associated transcription factor (Homo sapiens), O75030 | AlphaScreen MITF homodimerization, bead proximity signal | inhibition, % at 2.6 µM; in the data active = inhibition above about 50%;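 note: 0% = vehicle wells with protein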
GPR151 ag – activators of human GPR151, primary screen, cell-based, PathHunter beta-arrestin, luminescence; G-protein coupled receptor 151 (Homo sapiens), Q8TDV0; PathHunter beta-arrestin GPR151 cells; activation, % at 11.2 µM; 650,000 compounds, 1% hits; in the data active = activation above about 4.9%;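 note: 0% = median of compound wells and 100% = cells with positive control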
Target sequence (Q8TDV0 whole entry, looked up): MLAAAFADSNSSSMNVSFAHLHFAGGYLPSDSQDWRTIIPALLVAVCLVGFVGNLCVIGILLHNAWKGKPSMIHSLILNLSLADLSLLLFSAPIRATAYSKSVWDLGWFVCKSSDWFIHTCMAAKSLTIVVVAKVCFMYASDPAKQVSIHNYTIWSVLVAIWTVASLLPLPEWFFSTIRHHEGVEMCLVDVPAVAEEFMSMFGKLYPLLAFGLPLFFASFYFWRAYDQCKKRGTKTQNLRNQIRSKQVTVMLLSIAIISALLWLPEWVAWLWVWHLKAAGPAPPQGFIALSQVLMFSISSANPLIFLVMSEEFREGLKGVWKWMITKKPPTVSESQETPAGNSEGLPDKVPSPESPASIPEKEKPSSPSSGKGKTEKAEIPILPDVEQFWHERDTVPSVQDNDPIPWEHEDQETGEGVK
GPR151 conf act – GPR151 activators, triplicate retest, confirmation, cell-based, PathHunter beta-arrestin, luminescence | shares compounds with GPR151 ag | 6,700 tested, under 10 active | activation, % at 11.2 µM | GPR151 PathHunter beta-arrestin cells, 90 min; % of EA-reagent control over plate median | AID 1508609, 2020;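 active = mean percent activation across replicates above the confirmation screen cutoff of 4.91%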
GPR119 counter – GPR119 activators in beta-arrestin cells, counter-screen for GPR151 activator project, cell-based, PathHunter beta-arrestin, luminescence, triplicate; shares compounds with GPR151 ag; 90 min; 0 = compound-well median, 100 = enzyme-acceptor control; activation, % at 11.2 µM; 6,700 compounds, 0.3% hits; AID 1508611, 2020;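 active = mean percent activation in the counterscreen above 29.09%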;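 note: counterscreen on off-target GPR119 to flag nonselective hits from the GPR151 activator screen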
Active calls of the source: *; . = no result given.

SMILES | TEAD-YAP inh | FBW7 act | MITF inh | GPR151 ag | GPR151 conf act | GPR119 counter
OC1CCN(Cc2c(F)cccc2F)CC1 | 2.2 | 0.1 | -2.0 | 5.9* | -0.2 | 2.0
Cc1cnc(CNc2cc(-c3ccccn3)nc(C)n2)nc1 | 6.3 | -0.2 | 3.0 | 0.2 | . | .
O=C1COc2cc(S(=O)(=O)N3CCC(Cc4ccccc4)CC3)ccc2N1 | 2.8 | 0.7 | 10.1 | 0.5 | . | .
COc1ccc(C2Nn3c(C)nnc3SC2C(=O)N2CCCC2)cc1Br (stereo not given) | 6.2 | -0.2 | 9.7 | 5.1* | -0.3 | -4.6
CCOC(=O)C1=CN(C(C)C)C=C(C(=O)OCC)C1c1ccc(OC)cc1OC | -1.2 | 0.5 | -13.5 | 5.4* | -1.3 | 1.7
CCOC(=O)c1ccc(COC(=O)c2cc(Br)ccc2NC(C)=O)cc1 | -12.8 | -0.1 | -1.2 | 6.3* | -0.2 | -0.8
Cc1c(Cl)cccc1NC(=O)c1cc2nc(-c3ccco3)cc(C(F)(F)F)n2n1 | 3.6 | 0.1 | -13.9 | 0.3 | . | .
CCOc1ccc(NS(=O)(=O)c2ccc(N)cc2)cc1Br | 1.6 | 0.0 | 6.8 | 0.2 | . | .
COc1cc(/C=N/NC(=O)CN2CC(c3ccccc3)CC2=O)cc2sc(=O)oc12 (stereo not given) | 4.9 | -0.5 | 0.1 | 0.5 | . | .
N#Cc1ccc(Oc2ccc(NC(=O)/C=C\C(=O)O)cc2)cc1 | -5.0 | -0.1 | 5.3 | 5.3* | 0.9 | 9.0
O=C(Nc1nc2c(s1)-c1cccc3cccc-2c13)C1CC1 | -27.4 | -0.1 | -0.6 | 5.0* | 1.7 | 12.7
CCN(CCn1cccn1)c1nc2nonc2nc1NCc1ccccc1 | -4.5 | 0.0 | 7.9 | 6.5* | 0.4 | 2.3
CCCOC(=O)c1ccc(NC(=O)c2cc(-c3ccc(Br)cc3)nc3ccccc23)cc1 | 6.7 | -0.1 | -4.2 | -0.6 | . | .
C/C(=N/NC(=O)c1cc(C(C)C)[nH]n1)c1cccc(O)c1 | -27.2 | -0.1 | -1.9 | 0.3 | . | .
Cc1cc(F)ccc1S(=O)(=O)NCC(c1ccsc1)N1CCOCC1 (stereo not given) | 10.7 | 0.4 | 8.6 | -1.5 | . | .
O=C(/C=C\N1CCCCC1)c1ccc(Cl)cc1 | -12.5 | 0.1 | 15.2 | 6.1* | -1.8 | -25.7
COCCCN(Cc1ccco1)C(=O)c1nn(C)c2c1COc1ccccc1-2 | -25.4 | -0.1 | -25.9 | -0.1 | . | .
O=C(c1ccco1)N1CCN(c2nccn3c(-c4cccc(Cl)c4)cnc23)CC1 | -0.6 | 0.1 | 18.0 | 6.9* | 1.3 | 21.4
CCOC(=O)c1ccc(NC(=S)Nc2ccsc2C(=O)OC)cc1 | -10.7 | -0.3 | -1.6 | 5.7* | 0.2 | -13.8
CC(=O)c1c(C)[nH]c(C(=O)OCC(=O)Nc2ccc(Cl)cc2)c1C | 11.8 | 0.1 | -6.4 | 1.8 | . | .
Cc1nn(Cc2ccc(C(=O)NC3CCCC3)o2)c(C)c1[N+](=O)[O-] | 6.5 | 0.0 | -0.2 | 5.5* | -0.9 | -15.3
CC1=C(C(=O)Nc2cccc(C)n2)C(c2ccc(C)cc2)C2=C(CC(C)(C)CC2=O)N1 (stereo not given) | 4.5 | 0.1 | 15.7 | 6.9* | 0.7 | 9.4
COC(=O)c1ccc(-c2cc(Cl)cc3c2OC(CNC(=O)CNC(C)=O)C3)cc1 (stereo not given) | 2.6 | 0.0 | -9.7 | 1.7 | . | .
COC(=O)c1ccccc1NC(=O)C(C)C | 9.2 | 0.9 | -0.8 | 5.3* | -0.5 | -11.1
CCC(C)N1C(=O)/C(=C/c2c(NCCOC)nc3ccc(C)cn3c2=O)SC1=S (stereo not given) | 6.5 | 0.0 | 21.9 | -0.4 | . | .
O=C(OC1C2C3CC4C5CC(C42)C1C53)c1ccccc1 (stereo not given) | -8.1 | 0.0 | 8.2 | 0.0 | . | .

Screening results as filed in PubChem.
